About 83,000 compounds went through this panel and 20% of them were active in at least one assay; those are over-represented in the sample as a whole.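 Results are percent growth after 48 hours of single-concentration exposure. 100 means growth as in untreated cells, lower positive values show inhibition; negative values down to -100 show cell death.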 A number with no mark means an inactive call. Calls of active or inactive are those of the source.
test system: SK-MEL-28 melanoma; test: NCI-60 one-dose screen, 48 h (100 = growth as untreated, 0 = no growth, -100 = all killed); details: 10 µM unless noted
Experimental: Growth inhibition of the SK-MEL-28 human tumor cell line is measured as a screen for anti-cancer activity. Cells are grown in 96 well plates and exposed to the test compound for 48 hours. Compounds are tested at a single concentration, which is 10^-5 M for most compounds. The reported endpoint is percent growth (GI% or GIPRCNT), where numbers from 0 - 100% represent growth inhibition, and numbers from -100% - 0 represent cell death. For example, a value of 40 represents 60% growth inhibition. A value of 0 means no net growth occurred over the course of the experiment. A value of -40 indicates 40% of cells at the beginning of the experiment died by the end of the experiment. A value of -100 means all cells are dead at the end of the experiment.
NCI-60 Human Tumor Cell Lines Screen was performed using the standard one-dose NCI protocol, which is described in more detail at https://dtp.cancer.gov/discovery_development/nci-60/default.htm.
Compounds with GIPRCNT values below 10 were considered active. Activity score was based on GIPRCNT using the following formula: […]
Score is 0 for GIPRCNT values of 100 or above, 50 for GIPRCNT values of 0, and 100 for GIPRCNT values of -100.

Compound	growth
O=C(CSc1nc2sc3c(c2c(=O)n1-c1ccc(Cl)cc1)CCCC3)N/N=C/c1ccc(F)cc1	108%
CCOC(=O)c1c(Nc2ccccc2)nn2c(N)c(C#N)c(-c3ccc(F)cc3)nc12	100%
COc1ccc(/C=C2\SC(=Nc3cc(C)on3)NC2=O)cc1	106%
C[C@@H]1CN(c2ccc3ncc(C#Cc4cncc(C(=O)Nc5ccc(CN6CCN(C)CC6)c(C(F)(F)F)c5)c4)n3n2)C[C@H](C)O1	-89.5% (active)
O=C(CCN1C(=O)/C(=C/c2ccccc2F)SC1=S)N1CCOCC1	85.1%
Fc1ccc(-c2nc(C(Cl)Cl)nc3cc(-c4ccccc4)nn23)cc1	-13.8% (active)
NC(=O)c1c(NC(=O)c2ccc(C3CCCCC3)cc2)sc2c1CCC(=O)C2	31.7%
CS(=O)(=O)Nc1ccc(-c2nn(-c3ccc(S(C)(=O)=O)cc3)cc2/C=C/C(=O)c2ccc(NC(=O)CO[N+](=O)[O-])cc2)cc1	104%
Cc1nc(-c2cc3ccccc3oc2=O)ccc1C(=O)/C=C/c1ccccn1	95.1%
COC(=O)C1CCCN(S(=O)(=O)/N=C2\NC(=O)NC2=C(Cl)Cl)C1 (stereo not given)	105%
C=CCSc1ccc2c(c1)C(N1CCNCC1)=Nc1ccccc1O2	80.3% [8.25 µM]
COc1cc(/C=C/C(=O)c2cc(OC)c(OC)c(OC)c2)ccc1Oc1nc(NCCO)nc(N2CCOCC2)n1	31.5%
O=C1/C(=C/C2=Cc3ccccc3OC2)SC(=S)N1c1ccc(F)cc1	97.9%
C#Cc1nc(C2=C(C)C(=O)/C(=N/OC(C)=O)C2)cs1	107%
CN(C)c1ccc(/C=C2\Cc3c(F)ccc(Br)c3C2=O)cc1	97.4%
COc1cc(/C=C/C(=O)c2ccccc2)ccc1Oc1nc(NCCO)nc(N2CCOCC2)n1	107%
O=C(Nc1nc2ccc(O)cc2s1)c1cccc(C(F)(F)F)c1	82.2%
N#Cc1ccc(/C=N/NC(=O)c2[nH]c3ccc(Br)cc3c2-c2ccccc2)s1	58.4%
Nc1nc(N)c2c(n1)NC(c1ccc(C(F)(F)F)cc1)CC(c1ccc(Nc3nc(NCCO)nc(Nc4ccc(Cl)cc4)n3)cc1)=N2 (stereo not given)	-94.6% (active)
O=C1Nc2ccc(Cl)cc2/C1=C/c1ccc(OCC(=O)c2ccc(Br)cc2)cc1	99.3%

Compound	growth
O=C(N/N=C/c1ccco1)c1[nH]c2ccc(Br)cc2c1-c1ccccc1	59.9%
COc1ccc(NC2=C(Cl)C(=O)C(C)=C(C)C2=O)cc1OC	108%
CCCCN1C(=O)/C(=c2\sc3n(c2=O)C2C(NN=3)N(CC)C(=O)N2CC)c2cc(Cl)ccc21 (stereo not given)	72.1%
CSc1ccc2c(c1)N(C(=O)/C(C#N)=C/c1c[nH]c3ccccc13)c1ccccc1S2	58.5%
COc1ccc(NC2=CC(=O)C(C)=C(C)C2=O)cc1	99.4%
COc1cccc(NC2=CC(=O)C(C)=C(C)C2=O)c1	96.5%
CC(=NNc1ncnc2ccccc12)c1ccc(S(C)(=O)=O)cc1	113%
O=C1Nc2cc(Cl)ccc2/C1=C\c1ccc(OCc2ccc([N+](=O)[O-])cc2)cc1	84.7%
Clc1ccc2oc3c(NCCCN4CCOCC4)c4ccccc4nc3c2c1	36.9%
C#Cc1nc(C2=C(C)C(OC(C)=O)/C(=N/OC(C)=O)C2)cs1 (stereo not given)	101%
CC1=C(C)C(=O)C(Nc2cccc(C(F)(F)F)c2)=C(Cl)C1=O	98.3%
Clc1ccc2c(OCCCN3CCOCC3)c3oc4ccccc4c3nc2c1	42.1%
CN(C)c1ccc(-c2c(NC(C)(C)C)nc3c(OCCc4ccccc4)cccn23)cc1	35.1%
Nc1c(C(=O)Nc2ccc(C(F)(F)F)cc2)sc2nc(-c3cnccn3)cc(-c3cccs3)c12	89.8%
Cc1sc2nc(NCc3ccccc3Cl)[nH]c(=O)c2c1C	98.6%
Cc1ccccc1NC(=O)/C=C/c1ccc(OCCOc2ccc3c(C)cc(=O)oc3c2)cc1	90.9%
COc1cc2nc(-c3ccc(C)cc3)cc(OCCCNCC3CCCO3)c2cc1OC (stereo not given)	68.1%
CS(=O)(=O)c1ccc(-c2nc3ccccn3c2/C=N/Nc2nc(-c3ccc(Br)cc3)cs2)cc1	103%
Cc1cccc2sc(/N=C(\N)C(Cl)(Cl)Cl)nc12	112%
CCN1C(=S)N(c2ccccc2)C2NC(=O)N(/N=C/C=C/c3ccccc3OC)C21 (stereo not given)	95.3%

From PubChem BioAssay (NCI)
